BCLXL inh: inhibitors of human Bcl-xL, primary screen, biochemical, fluorescence polarization, HTS; GST-Bcl-xL / FITC-Bim BH3 peptide fluorescence polarization; inhibition, % at 10.9 µM; Bcl-2-like protein 1 (Homo sapiens), Q07817; actives 0.7% (n = 320,000);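 active means inhibition above the mean of all tested compounds plus 3 SD, cutoff set per campaign, cut at about 30% in these data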;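 further: inhibitors lower millipolarization by displacing the labeled peptide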
Target sequence (Q07817 whole entry, looked up): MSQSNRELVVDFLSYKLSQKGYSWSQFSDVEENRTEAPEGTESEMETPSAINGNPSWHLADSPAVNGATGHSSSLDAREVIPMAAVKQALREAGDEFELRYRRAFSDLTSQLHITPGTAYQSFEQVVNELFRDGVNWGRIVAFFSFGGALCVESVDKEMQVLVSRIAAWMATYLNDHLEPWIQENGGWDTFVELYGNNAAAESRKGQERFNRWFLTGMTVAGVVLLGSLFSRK
eLon inh: inhibitors of E. coli Lon protease, primary screen, biochemical, fluorescence polarization | P0A9M0 | purified E. coli Lon protease | inhibition, % at 7.94 µM | actives 0.42% (n = 360,000) | AID 602123, 2011; in the data active means inhibition above about 13%, passing the limit was not always enough
GLD-1 TGE inh: GLD-1/TGE RNA complex disruptors, primary screen, biochemical, fluorescence polarization | Female germline-specific tumor suppressor gld-1 (Caenorhabditis elegans), Q17339 | inhibition, % at 5.96 µM | actives 0.44% (n = 320,000) | AID 2280, 2010 | purified GLD-1 + fluorescein TGE RNA;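 active means percent inhibition above a per-plate cutoff, the plate mean of test compounds plus 3 SD, cut at about 30% in these data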
MCL1 BIM primary: inhibitors of MCL1 binding to BIM-BH3, primary screen, biochemical, fluorescence polarization; actives 0.68% (n = 320,000); GST-MCL1 / FITC-Bim-BH3 fluorescence polarization; inhibition, % at 10.9 µM; Induced myeloid leukemia cell differentiation protein Mcl-1 (Homo sapiens), Q07820;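 active means inhibition above the mean inhibition of all tested compounds plus 3 SD, set per campaign, cut at about 40% in these data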;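 further: higher means more loss of mP so more displacement of Bim peptide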
Target sequence (Q07820 whole entry, looked up): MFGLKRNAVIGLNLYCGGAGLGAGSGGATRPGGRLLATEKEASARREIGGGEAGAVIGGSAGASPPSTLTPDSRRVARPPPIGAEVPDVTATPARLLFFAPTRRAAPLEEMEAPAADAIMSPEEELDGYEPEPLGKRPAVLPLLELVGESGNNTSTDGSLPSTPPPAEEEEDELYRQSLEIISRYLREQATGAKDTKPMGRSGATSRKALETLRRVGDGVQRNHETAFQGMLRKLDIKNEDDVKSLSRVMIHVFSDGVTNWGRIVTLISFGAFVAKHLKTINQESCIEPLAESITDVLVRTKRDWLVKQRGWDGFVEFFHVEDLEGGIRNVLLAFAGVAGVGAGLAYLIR
MEX-5 binding: MEX-5 zinc finger RNA-binding disruptors – biochemical, C. elegans, fluorescence polarization, MLPCN library, primary screen | Zinc finger protein mex-5 (Caenorhabditis elegans), Q9XUB2 | actives 0.38% (n = 300,000) | MEX-5/FITC-TCR2 RNA binding; active compounds read low | activity score (negative = inhibition of binding), % at 10 µM;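 active means inhibition past about -25% in most replicates, and total fluorescence under double the plate's negative control median, limit read from the data; inconclusive means replicates evenly split on the limit, or fluorescence at least double controls; inactive means too little inhibition in most replicates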
Of the large screens only hits and unclear results are named; the others gave an inactive call. Shown are actives, neighbours in structure and some others; about 1.4% of the full set was active somewhere.

O=C(CSc1ccc(Br)cc1)NCC(c1ccco1)N1CCCCC1 (stereo unspecified)	none
O=C(CN1c2ccccc2Sc2ccccc21)NNC(=S)Nc1ccc(Cl)cc1	none
COCCC(=O)N1CCOCC1c1cc(C(=O)NCc2ccccc2)no1 (stereo unspecified)	none (no result: BCLXL inh, GLD-1 TGE inh, MCL1 BIM primary, MEX-5 binding)
C[C@@H]1O[C@@H](OC2C(O)C(OCCc3ccc(O)c(O)c3)OC(CO)C2OC(=O)/C=C/c2ccc(O)c(O)c2)[C@H](O)[C@H](O)[C@H]1O (stereo partly specified)	MEX-5 binding -46 (no result: eLon inh)
Cc1cc2n(n1)C(c1c[nH]c3ccccc13)Nc1ccccc1-2 (stereo unspecified)	MEX-5 binding -32.0
COC(=O)CCC(=O)OC1(C)C(=O)C2=CN(CC3CC3)C(c3ccc(OC)cc3)=CC2=C(Br)C1=O (stereo unspecified)	BCLXL inh 33
CCOC(=O)COn1c(=O)c(-c2cc3ccccc3o2)[n+]([O-])c2ccccc21	MEX-5 binding -37
COc1cccc(-n2ccnc2SCC(=O)Nc2nccs2)c1	GLD-1 TGE inh 104
Cc1ccc(-c2nc(-c3ccncc3)no2)cc1Cl	none
COc1ccccc1CN(C)C[C@@H]1OCc2cnnn2CCCC(=O)N([C@H](C)CO)C[C@H]1C	none (no result: BCLXL inh, GLD-1 TGE inh, MCL1 BIM primary, MEX-5 binding)
Cc1cc(O)c(C(C)C)cc1N=C1CSC(=O)N1	BCLXL inh 40, MEX-5 binding inconclusive
COC(=O)C1Sc2[nH]c(=O)sc2C(c2ccc(Cl)cc2)C1C(=O)OC (stereo unspecified)	none
CCOC(=O)C1=C(C)S/C(=C\N(C)C)C1=O	none
Clc1ccccc1C1Nc2cccc3cccc(c23)N1	BCLXL inh 38.1
CCOC(=O)CNc1c(-c2ccc(F)cc2)nc2cnccn12	BCLXL inh 33
CC1(C(=O)NS(=O)(=O)c2ccc(Br)cc2)CCN1C(=O)C1CCCCC1 (stereo unspecified)	none (no result: BCLXL inh, GLD-1 TGE inh, MCL1 BIM primary, MEX-5 binding)
CCCN(C)C1CN(Cc2cn(Cc3ccc(OC)cc3)nn2)S(=O)(=O)C1 (stereo unspecified)	none (no result: BCLXL inh, GLD-1 TGE inh, MCL1 BIM primary, MEX-5 binding)
CCOC(=O)Cn1c2ccc(OC)cc2c2nc3ccccc3nc21	MEX-5 binding -102
COC(=O)/C(C#N)=C/c1c(Oc2cc(C)cc(C)c2)nc2c(C)cccn2c1=O	MEX-5 binding -41
Cc1cccc(CSc2nnc3c(n2)[nH]c2ccccc23)c1	none
O=C(/C=C/c1ccc(O)c(O)c1)c1ccccc1O	MEX-5 binding -38
CCCCCOc1ccc(C(=O)CCC(=O)NNC(=O)c2ccncc2)cc1	none (no result: BCLXL inh, GLD-1 TGE inh, MCL1 BIM primary, MEX-5 binding)
C[C@@H]1CN([C@H](C)CO)C(=O)CCCn2nncc2CO[C@@H]1CN(C)S(=O)(=O)c1ccccc1F	none (no result: BCLXL inh, GLD-1 TGE inh, MCL1 BIM primary, MEX-5 binding)
COC(=O)c1scc2c(=O)cc(C(F)(F)F)[nH]c12	BCLXL inh 35
CCOC(=O)[C@]12CCCC=C1N(Cc1cccc3ccccc13)C(=O)[C@H](CC(=O)NCCCN1CCCC1=O)C2	none (no result: BCLXL inh, GLD-1 TGE inh, MCL1 BIM primary, MEX-5 binding)
CC1=NN(c2ccc(C(=O)O)c(N)c2)C(=O)C1	MEX-5 binding -39
O=c1c2c(ncn2C2CCCC2)n(Cc2ccccc2)c(=O)n1CCOc1ccccc1	none
Cc1ccsc1C(=O)OCC(=O)Nc1c(Cl)cccc1C(F)(F)F	none
CC(=O)CSc1nc2cc3c(cc2cc1C#N)OCCO3	BCLXL inh 34, MCL1 BIM primary 42
CCC/C=N/NC(=O)C1COc2ccccc2O1 (stereo unspecified)	BCLXL inh 98
COc1cccc(/C(O)=C/c2nc3ccc(C(=O)NCCc4ccc(Cl)cc4)cc3[nH]c2=O)c1	MEX-5 binding -49 (no result: BCLXL inh, GLD-1 TGE inh, MCL1 BIM primary)
CCOC(=O)/C=c1\s/c(=C\c2ccc3cc(OC)ccc3c2)c(=O)n1CC(=O)NCc1ccc2c(c1)OCO2	MEX-5 binding -31
O=C(CSc1ncccn1)N/N=C/c1cccc(OC2CSC2)c1	none
CNC(=O)c1cn(-c2ccccc2)c(=O)c2ccccc12	BCLXL inh 72.1, GLD-1 TGE inh 72.2, MCL1 BIM primary 40.8
COc1ccc(C(NC(=O)c2cccnc2)c2cc(Cl)c3cccnc3c2O)cc1OC (stereo unspecified)	eLon inh 35
O=C(O)CCCCCN1C(=O)C(O)=C(C(=O)/C=C/c2ccccc2)C1c1ccccc1[N+](=O)[O-] (stereo unspecified)	MEX-5 binding -40
CN=C1S/C(=C\c2cn(CC(=O)OC)c3ccccc23)C(=O)N1C	MEX-5 binding -28
COc1cc(/C=C2\C(C)=C(C#N)c3nc(N)c(C#N)c(C)c32)ccc1OCC(=O)O	BCLXL inh 35
O=C(NNC(=O)c1cc(-c2ccco2)nc2ccccc12)c1ccccc1	BCLXL inh 35
COC(=O)c1ccc2c(c1)C(C)(C)C(/C=C/c1ccccc1O)=[N+]2C	GLD-1 TGE inh 40, MEX-5 binding inconclusive
COc1cc2c(c(OC)c1O)C(=O)CO2	none
C/C(=C\c1ccc2c(c1)OCO2)C1Nc2cccc3cccc(c23)N1	none (no result: MEX-5 binding)
O=C(NNc1c2ccccc2nc2ccccc12)C12CC3CC(CC(C3)C1)C2	none
OC(c1cccc(F)c1)c1ncc(-c2ccc(Oc3ccccc3)cc2)[nH]1 (stereo unspecified)	none (no result: BCLXL inh, GLD-1 TGE inh, MCL1 BIM primary, MEX-5 binding)
Cc1cc2nc(-c3ccc(Cl)cc3)c(CC(C)(C)C)n2c(C)c1Br	none (no result: BCLXL inh, GLD-1 TGE inh, MCL1 BIM primary, MEX-5 binding)
CC[C@H](C)/C=C/C1=CC2=C(Cl)C(=O)[C@@]3(C)OC(=O)C(C(=O)[C@H](C)[C@@H](C)O)=C3C2=CO1	BCLXL inh 32
CCNC(=O)/C(C#N)=C/c1c(N(Cc2ccccc2)Cc2ccccc2)nc2ccccn2c1=O	none
NC(=O)c1cccc(-c2ccnc3c2CC(C(=O)NCc2cccc(Cl)c2)O3)c1 (stereo unspecified)	none (no result: BCLXL inh, GLD-1 TGE inh, MCL1 BIM primary, MEX-5 binding)
COC(=O)CCC(=O)OC1(C)C(=O)C2=CN(Cc3ccc(OC)cc3)C(c3ccc(OC)cc3)=CC2=C(Br)C1=O (stereo unspecified)	none
Cc1cc2ccccc2n1CCNC(=O)C(C)Oc1ccccc1 (stereo unspecified)	eLon inh 24
O=c1ccc2[n+]([O-])c3ccc(O)cc3oc-2c1	MEX-5 binding -81 (no result: BCLXL inh, GLD-1 TGE inh, MCL1 BIM primary)
Cc1cc2ccccc2n1CCNC(=O)Cc1ccccc1	none
O=C(NC1CC1)c1cccc2c1C(=O)c1ccc(N3CCC(N4CCCCC4)CC3)cc1S2(=O)=O	none (no result: BCLXL inh, GLD-1 TGE inh, MCL1 BIM primary, MEX-5 binding)

Screening data deposited in PubChem by several laboratories.
